NPR1 activator: GC-A (human) enzyme activation; HEK293 GC-A cells, cGMP TR-FRET, EC30 ANP; 0% at EC30 ANP, 100% saturating ANP; 0.14% of 370,000 active; activation, % at 10 µM; AID 1671463; P16066; in the data active = activation above about 40%
NPR2 activator: GC-B (human) receptor activation; P20594; HEK293-GC-B cells, CNP EC30, cGMP TR-FRET; 0% at EC30 CNP, 100% saturating CNP; activation, % at 10 µM; 0.11% of 370,000 active; AID 1920062;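 active = activation at 10 µM reaching about 35% in either raw or pattern-adjusted values, limit read from the data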
ALR H2O2 inh: human ALR oxidase inhibition via reduced H2O2; AID 485317; 3.8% of 290,000 active; inhibition, % (concentration not given with the values); purified ALR, DTT oxidation, H2O2 HRP-luminol luminescence; P55789;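 active = mean replicate inhibition above about 79%, with every replicate also reaching it, limit read from the data; inconclusive = only one of the two criteria met; inactive = mean below limit and not every replicate reaching it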
Target sequence (P55789 whole entry, looked up): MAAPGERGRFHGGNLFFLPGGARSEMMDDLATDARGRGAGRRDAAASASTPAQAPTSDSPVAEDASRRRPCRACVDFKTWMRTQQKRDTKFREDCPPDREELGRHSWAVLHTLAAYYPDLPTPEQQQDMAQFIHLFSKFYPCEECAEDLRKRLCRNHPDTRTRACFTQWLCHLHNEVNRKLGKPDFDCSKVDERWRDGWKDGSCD
HDAC3 inhib: inhibitors of human histone deacetylase 3; recombinant HDAC3, fluorogenic peptide/trypsin coupled, fluorescence; inhibition, % at 8.3 µM; 0.15% of 320,000 active; in the data active = inhibition above about 26%, passing the limit was not always enough; inconclusive = no clear call, values can overlap the other calls
Starred values were filed as active, the others as inactive; ? = inconclusive; . = no result shown. This is one part of a sample in which hits are shown more often than they occur.

SMILES | NPR1 activator | NPR2 activator | ALR H2O2 inh | HDAC3 inhib
O=C(NN=C1CCCC1)c1cc(-c2ccccc2)n[nH]1 | 0 | -3 | 97* | ?
Nc1ncc(-c2ccc([N+](=O)[O-])cc2)cn1 | 0 | 1 | -10 | 5
Nn1c(SCC(=O)Nc2ccc(N3CCOCC3)cc2)nnc1-c1cccc(F)c1 | -1 | 2 | 99* | 0
O=C(Cc1ccccc1F)Nc1ccccc1N1CCCC1 | -4 | 1 | 98* | -12
CCN(CC)c1ccc(/C=N/NC(=O)CNC(=O)c2ccccn2)cc1 | 2 | -4 | 95* | -4
CS(=O)(=O)N1CCN=C1SCc1ccccc1 | 3 | 13 | -3 | 0
COC(=O)c1nc(NC(=O)c2cc(OC)c(OC)c(OC)c2)n[nH]1 | -9 | -6 | 98* | 39*
Cc1cccc(-c2cccc3c4c([nH]c23)[C@@H]2C[C@H](N(C)C(=O)C3CCCCC3)[C@H]([C@H](C)O)CN2CC4)c1 | -3 | 4 | . | .
O=C(CSc1ccccc1C(=O)N1CCN(c2ccccc2)CC1)N1CCCC1 | 1 | 7 | 98* | -7
COc1ccc(C(=O)OCC(=O)Nc2c(C)n(C)n(-c3ccccc3)c2=O)cc1OC | 4 | -1 | . | .
CC(C)(C)c1nnc2sc(SCC(=O)c3ccccc3)nn2c1=O | -2 | -1 | 98* | -9
CN(C)c1ccc(C2CC(=O)OC3=C2C(=O)CC(C)(C)C3)cc1 (stereo not given) | 2 | -3 | 99* | 2
O=C(Cn1c(=O)oc2cc(S(=O)(=O)N3CCc4ccccc43)ccc21)N1CCCCC1 | 1 | -6 | 88* | 7
Nc1ncnc2c1ncn2[C@@H]1O[C@H](CNS(=O)(=O)c2cc(S(=O)(=O)c3ccccc3)cs2)[C@@H](O)[C@H]1O | -2 | -2 | . | .
C[C@@H]1O[C@@H](OC[C@H]2O[C@@H](Oc3c(-c4ccc(O)c(O)c4)oc4cc(O)cc(O)c4c3=O)[C@H](O)[C@@H](O)[C@@H]2O)[C@H](O)[C@H](O)[C@H]1O | -1 | 3 | 99* | 4
CC(C)CCSc1nc(N2CCOCC2)c2c(c1C#N)CC(C)(C)OC2 | 35 | 43* | -7 | -6
COc1ccc(N2CCN(CCC3Oc4cc([N+](=O)[O-])ccc4NC3=O)CC2)cc1 (stereo not given) | 3 | -5 | 86* | -6
COC(=O)C(Sc1ccc(Cl)cc1)C1SC(=S)N(Cc2ccccc2)C1=O (stereo not given) | -5 | 5 | . | .
COc1cc(NC(=O)C(c2ccccc2)c2ccccc2)c(C(=O)O)cc1OC | 4 | 3 | 92* | -2
Cc1ccc(C(=O)N2CCN(c3ncccn3)CC2)o1 | -1 | 3 | -1 | -2
Cc1ccc(NC(=O)CCN2C(=O)OC(C)(C)C2(C)O)cc1 (stereo not given) | 3 | 1 | -2 | 3
COc1ccc(OC)c(NC(=O)c2cccc(NC(=O)c3ccco3)c2)c1 | -1 | -5 | . | .
Clc1ccccc1CSc1nnc(-c2ccccn2)n1Cc1ccco1 | -13 | -7 | 92* | -8
CC(=O)c1c(C)oc(C)c1CSCc1ccc(C(=O)O)o1 | -2 | 5 | 97* | 3
Cc1cc(NC(=O)c2c(Br)cnn2C)no1 | 1 | 3 | . | .
SMILES | NPR1 activator | NPR2 activator | ALR H2O2 inh | HDAC3 inhib
COC(=O)Nc1ccc(S(=O)(=O)N2CCCC(C(=O)NC3CCS(=O)(=O)C3)C2)cc1 (stereo not given) | -2 | 2 | . | .
CCCCc1ccc(S(=O)(=O)NC(=O)C2(C)CCN2C(=O)CCc2cccs2)cc1 (stereo not given) | 4 | 9 | . | .
CC(=O)Nc1cccc(N=NN2CCOCC2)c1 | 6 | -5 | 7 | -31
CCCc1cc(=O)[nH]c(SCC(=O)c2cc(C)n(C)c2C)n1 | 5 | -1 | 98* | -10
COc1ccc(N2CCN(C(=O)CN(C)S(=O)(=O)c3cccs3)CC2)cc1 | 2 | -2 | 99* | -1
CCn1cnc2cc(NCc3ccncc3)ccc21 | 1 | 5 | 82* | -1
O=c1[nH]c(/C=C\c2cccc(Cl)c2)nc(O)c1[N+](=O)[O-] | 1 | 4 | 98* | -3
CC(C)c1ccc(C2NC(=S)NC3=C2C(=O)CC(C)(C)C3)cc1 (stereo not given) | 43* | 2 | -9 | -3
Cc1cc(C)nc(Nc2n[nH]c(-c3ccc(N)cc3)n2)n1 | -1 | 2 | 99* | 6
O=S(=O)(c1cccc(-c2cn3ccccc3n2)c1)N1CCCCC1 | 2 | 4 | -10 | 6
COCCn1c(SCC(=O)N2CCOCC2)nnc1-c1ccncc1 | 4 | -3 | -9 | 2
Cc1nc(Nc2ccccc2)sc1C | 3 | 3 | 99* | 1
OCC1CCCN(Cc2ccc(-c3ccccc3)cc2)C1 (stereo not given) | 0 | 2 | 99* | -1
